# Assay outcomes: PubChem BioAssay, Sanford-Burnham Center for Chemical Genomics
# CYP2C9 activ – CYP2C9 (human) activation | P11712 | recombinant CYP2C9, luciferin-H conversion, luminescence; stronger effect = higher value; factor 1 = untreated enzyme, 0 = blocked | activation factor at 5 µM | 96,000 tested, 1.4% active | AID 1024;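 active = activation factor of 2 or more for CYP2C9 at a 5 µM dose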;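 note: 0 = sulfaphenazole-blocked wells and 1 = vehicle-only wells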
# PLAP activator – activates human placental alkaline phosphatase | 96,000 tested, 1.2% active | P05187 | activation fold at 20 µM | purified PLAP enzyme, luminescent substrate read-out; stronger effect = higher value; in the data active = activation fold above about 2
# Target sequence (P05187 whole entry, looked up): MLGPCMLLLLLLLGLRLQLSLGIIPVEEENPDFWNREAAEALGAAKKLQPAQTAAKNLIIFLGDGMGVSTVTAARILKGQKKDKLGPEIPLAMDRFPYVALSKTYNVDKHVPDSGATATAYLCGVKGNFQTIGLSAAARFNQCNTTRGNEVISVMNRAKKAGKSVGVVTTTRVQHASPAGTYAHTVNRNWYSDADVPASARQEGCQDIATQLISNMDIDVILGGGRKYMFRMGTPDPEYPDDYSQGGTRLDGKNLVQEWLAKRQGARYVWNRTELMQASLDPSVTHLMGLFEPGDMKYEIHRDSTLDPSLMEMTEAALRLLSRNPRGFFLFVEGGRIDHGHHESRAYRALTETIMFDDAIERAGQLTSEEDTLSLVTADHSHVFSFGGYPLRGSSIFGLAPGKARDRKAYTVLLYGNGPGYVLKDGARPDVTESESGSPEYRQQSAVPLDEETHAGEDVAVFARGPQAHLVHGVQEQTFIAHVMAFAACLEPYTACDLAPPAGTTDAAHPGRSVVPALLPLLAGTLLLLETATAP
# CYP2C19 inhib – blocks human cytochrome P450 2C19 | P33261 | 96,000 tested, 21% active | inhibition, % at 5 µM | AID 778 | CYP2C19 Supersomes, luciferin-H EGE luminescence, 30 min;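 active = CYP2C19 inhibition above a set limit at 5 µM in the primary screen, cut at about 50% in these data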;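 note: plate controls were negative control wells for no effect and 2.5 mM tranylcypromine positive control for full effect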
# CYP2C9 inhib – blocks human cytochrome P450 2C9; CYP2C9 Supersomes, luciferin-H conversion, luminescence; 96,000 tested, 20% active; AID 777; P11712; inhibition, % at 5 µM;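 active = blocking of liver enzyme CYP2C9 beyond about 50% at 5 µM, limit read from the data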
# CYP2C19 activ – activators of human cytochrome P450 2C19; P33261; recombinant CYP2C19, luciferin-H EGE luminescence; stronger effect = higher value; 0 = fully inhibited enzyme, 1 = untreated enzyme; activation factor at 5 µM; 96,000 tested, under 10 active;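 active = activation factor of at least 2 at 5 µM in the primary screen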;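 note: 0 = wells with 2.5 mM tranylcypromine and 1 = vehicle-only wells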
# * = called active by the depositor. Compounds with a hit are over-represented: about 31% of the library has one in this group of screens.
SMILES,CYP2C9 activ,PLAP activator,CYP2C19 inhib,CYP2C9 inhib,CYP2C19 activ
COc1ccc(C2C=C(c3ccc(C)cc3)Nc3ncnn32)cc1 (configuration not stated),0.7,1.3,28,34,0.7
COc1ccccc1-c1c(C)oc2cc(OC(=O)c3ccco3)ccc2c1=O,0.4,1,64*,55*,0.4
c1ccc(C2NCCn3cccc32)cc1 (configuration not stated),1,1.2,-5,-4,1.1
COc1ccccc1NC(=O)c1nc[nH]c1C(=O)Nc1ccccc1OC,0.8,1.2,5,18,1
Cn1c(SCC(=O)O)nc2ccccc2c1=O,1,1,-17,-4,1.2
CCn1c(O)c(/C=N/N=C/c2ccccc2)c2ccc(C3=NNC(=O)CC3)cc21,0.4,1.2,42,64*,0.6
Cc1ccc(/C=C2/NC(=O)N(c3ccccc3)C2=O)o1,1.1,0.9,68*,-6,0.3
CCOc1ccc(S(=O)(=O)Nc2ccc(C(=O)N/N=C(\C)c3ccc(-n4ccnc4)cc3)cc2)cc1,0,1.9,99*,99*,0
CCC(Oc1ccccc1)C(=O)Nc1cc(C)on1 (configuration not stated),0.5,1,36,46,0.6
COc1ccc(CCNC(=O)CC2COc3ccccc3O2)cc1OC (configuration not stated),0,1.5,97*,97*,0
COc1ccc2oc(=O)c(C(C)=O)cc2c1,1,0.8,10,4,0.9
Cc1cc(C(=O)NNC(=S)NCC2CCCO2)cs1 (configuration not stated),1.2,2.2*,52*,-21,0.5
N#CCCN(Cc1cccnc1)C(=O)Nc1ccc(Cl)c(Cl)c1,0.4,1.2,92*,64*,0.1
O=C(OCC(=O)N1CCOCC1)C(c1ccccc1)c1ccccc1,0.7,1.5,33,32,0.7
COc1ccc(-c2nnc(-c3ccc(N(C)C)cc3)o2)cc1,0.9,0.8,-3,15,1
CN1CCN(C2=C(Cl)C(=O)N(c3ccc(Cl)c(Cl)c3)C2=O)CC1,0.6,0.9,79*,38,0.2
O=C(NC(=O)N1CCN(c2ccccc2F)CC1)c1ccccc1,0.6,1.2,60*,35,0.4
CC(=O)c1c(C)nn(C(=O)N2CCOCC2)c1C,1,0.9,-4,-2,1
COc1ccc(S(=O)(=O)N2CCC(C(=O)NCCC3=CCCCC3)CC2)cc1OC,1,1.6,50,-4,0.5
O=C(CCCc1c[nH]c2ccccc12)N1CCN(c2ccc(N3CCOCC3)nn2)CC1,0.7,1.7,58*,32,0.4
O=C(Cn1nc(Cc2cccnc2)c2ccccc2c1=O)NCc1ccc2c(c1)OCO2,0.1,0.8,56*,89*,0.4
O=C(c1ccc2c(c1)OCO2)N1CCCN(C(=O)c2ccc3c(c2)OCO3)CC1,0.3,1.1,23,74*,0.8
CC1=CC(C)(C)NC(=S)N1c1cccc(C)c1,0.9,1,44,6,0.6
Cc1ccc(Cn2nnc3c(=O)[nH]c(C4CCN(S(=O)(=O)c5ccc(C)cc5)CC4)nc32)cc1,0,1.4,78*,98*,0.2
COc1cc(CCC(=O)N2CCN(c3ccc(N4CCOCC4)nn3)CC2)cc(OC)c1OC,1.1,1.5,-3,-6,1
SMILES,CYP2C9 activ,PLAP activator,CYP2C19 inhib,CYP2C9 inhib,CYP2C19 activ
CN(C)CCCNC(=O)CCC1CCCCC1,1.2,1,-14,-17,1.1
O=C(c1noc2c1CCCC2)N1CCCCC1,0.9,0.9,20,9,0.8
COC(=O)c1[nH]c2ccc(C)cc2c1NC(=O)CN1CCCC(C)(C)C1,0.8,1.5,39,18,0.6
c1ccc(C2(CNc3ccccn3)CCCC2)cc1,0.6,0.8,55*,44,0.5
COc1ccc(C2=C(C=Nc3c(C)n(C)n(-c4ccccc4)c3=O)C(c3ccccc3C)c3ccccc3O2)cc1OC (configuration not stated),0.6,1.6,14,40,0.9
CCS(=O)(=O)n1nc(-c2ccccc2)cc1N,0.9,0.8,67*,7,0.3
CCOC(=O)C1(S(=O)(=O)c2ccc(Cl)cc2)CCN(Cc2ccc(C)cc2)CC1,0,1.3,92*,99*,0.1
CCN(CC)c1ccc(C2C(C(=O)OC)=C(C)NC(C)=C2C(=O)OC)cc1,0.8,1.1,34,18,0.7
COc1cc(C(=O)NCCC(C)C)c([N+](=O)[O-])cc1OC,1.1,0.9,0,-14,1
CCCCCCCOC1(c2ccccc2)OC(=O)c2ccccc21 (configuration not stated),0.2,0.9,78*,76*,0.2
C/C(=N/OC(=O)c1cccc(Cl)c1)c1nccs1,1,0.9,29,-4,0.7
Cc1[nH]c2ccccc2c1Cc1nnc(SCC(N)=O)o1,1.5,1.2,-2,-45,1
Cc1cc(C)c2ccc(N)nc2c1O,1.2,0.6,-5,-18,1
Cc1cc2c(c(SCC(=O)NCCc3ccccc3)n1)C(=O)OC2,0.9,1,30,12,0.7
NC(=S)n1[nH]c(-c2ccc([N+](=O)[O-])cc2)c(N=Nc2ccc(O)cc2)c1=O,0.2,0.7,-3,76*,1
O=C(NCCC1=CCCCC1)C1CCN(S(=O)(=O)c2cnc[nH]2)CC1,0,1.4,78*,96*,0.2
Cc1ccc(C(=O)COC(=O)CNC(=O)COc2ccccc2C)cc1C,2.4*,1.1,12,-144,0.9
CCN(CC)S(=O)(=O)c1ccc(C(=O)OCC(=O)N2CCN(C(=O)c3ccco3)CC2)cc1,0,1.5,15,96*,0.8
CCn1c(SCC(=O)Nc2nc(C)c(C(=O)OC)s2)nnc1C(C)C,0.7,1.3,50*,34,0.5
COC(=O)c1ccc(CSc2nc3ccccc3o2)cc1,1.2,0.9,4,-15,1
O=C(CN(Cc1ccccc1)S(=O)(=O)c1ccc(Br)cc1)NCc1ccco1,0.3,0.7,32,66*,0.7
CCOC(=O)N1CCC(NC(=O)C2CCN(S(=O)(=O)c3cccs3)CC2)CC1,0.8,1.4,9,22,0.9
Cc1ccc(N2CC(C(=O)OCc3ccccc3)CC2=O)cc1 (configuration not stated),0.9,0.9,30,9,0.7
CCOc1ccccc1C1C(C(=O)OC)=C(N)OC2=C1C(=O)CCC2 (configuration not stated),0.3,1.1,93*,70*,0.1
CCOC(=O)c1c(-c2ccc(Cl)cc2)c(C#N)c(=O)n(N)c1N,1,1,16,-4,0.8
COCC(=O)N(Cc1cc2ccc(C)cc2[nH]c1=O)c1ccc(OC)cc1,1,1,2,1,1
O=C1/C(=C\c2ccc3c(c2)OCO3)CCC/C1=C/c1ccc2c(c1)OCO2,1.2,0.9,10,-15,0.9
